In PubChem BioAssay (Tox21) one finds Potency data, which are given here for 37 compounds.

“And” between values parts separate entries of the source, which are not always exact repeats. Equal values may be shown once. Results filed as inconclusive are left out. Where a call stands in place of a potency, no number is given. Some structures have more than one record in an assay (separate samples or runs), and their calls can disagree. The source made the active and inactive calls. Calls come from the whole dose curve; as a rule, active = well fitted activation curve with a large enough effect in the repeat runs; inconclusive = weak or mixed curves; inactive = flat fitted curve, though single readings scatter.
Potency is the fitted concentration of half-maximal effect.

The nature of this assay: A CellTox Green Cytotoxicity Assay to monitor cytotoxicity in HepG2 cells - 8 hour (AID 1224890). Note: nearly all actives have a fitted effect of over 45% in size. The conditions noted are these: CellTox Green fluorescence; series mostly up to 76.8 µM. A digest of the protocol:
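Read-out is fluorescence of a cyanine dye excluded from live cells that stains DNA of dead HepG2 cells, with signal proportional to cytotoxicity. Plates were read at 0, 8, 16, 24, 32 and 40 h after compound addition.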
Turning to `CCN(CC)C(=S)[S-].CCN(CC)C(=S)[S-].[Zn+2]`, the Potency entry was “inactive”.

For `N#CC(Cl)Cl`, the Potency is 1.51 µM (active).

With `c1cc[c]([Sb]([c]2ccccc2)[c]2ccccc2)cc1`, the Potency result is “inactive”.

For the compound `Clc1ccc(COC(Cn2ccnc2)c2ccc(Cl)cc2Cl)cc1` (configuration not stated), the Potency result was “inactive and 54.7 µM (active)”.

Turning to `Cc1cc(C)c(C2=C(OC(=O)CC(C)(C)C)C3(CCCC3)OC2=O)c(C)c1`, the Potency entry is “inactive”.

Regarding `CC(=O)[O-].CC(=O)[O-].[Hg+2]`, the Potency is 3.09 µM (active).

Regarding `NC(=O)CCl`, the Potency entry is “inactive”.

For `CCC(C)c1cc(C(C)(C)C)cc(-n2nc3ccccc3n2)c1O` (configuration not stated), the Potency entry was “inactive”.

For `CCOc1cc(C(C)(C)C)ccc1C1COC(c2c(F)cccc2F)=N1` (configuration not stated), the Potency result is “inactive”.

On to `NC(=O)c1ccc(N)nc1`, for which the Potency entry was “inactive”.

`Cc1cc(SCc2sc(-c3ccc(C(F)(F)F)c(F)c3)nc2C)ccc1OCC(=O)O`: the Potency result was “inactive”.

Consider `COc1ccc(OC)c(CC(C)N)c1` (configuration not stated), for which the Potency result is “inactive”.

For the compound `Cc1cc(C(F)(C(F)(F)F)C(F)(F)F)ccc1NC(=O)c1cccc(I)c1C(=O)NC(C)(C)CS(C)(=O)=O`, the Potency result is “inactive”.

On to `[Cd+2].[Cl-].[Cl-]`, for which the Potency entry was “inactive”.

With `CCOP(=S)(OCC)SCCS(=O)(=O)CC`, the Potency result is “inactive”.

In the case of `CC(C)(COCC1CO1)COCC1CO1` (configuration not stated), the Potency result was “inactive”.

For `C=COCCCl`, the Potency entry was “inactive”.

With `Cc1ccc(C(=O)Cl)cc1`, the Potency result was “inactive”.

Regarding `CCCCCCCCCBr`, the Potency result is “inactive”.

Regarding `CC(=O)Nc1ccc2c(c1)Cc1ccccc1-2`, the Potency result was “inactive”.

Regarding `CC(C)N1C(=O)N(c2ccccc2)CSC1=NC(C)(C)C`, the Potency result was “inactive”.

In the case of `C=CC(=O)OCC(COC(=O)C=C)(COC(=O)C=C)COC(=O)C=C`, the Potency result was “inactive”.

With `[CH3][Hg][Cl]`, the Potency is 15.5 µM (active).

With `Nc1ccc([N+](=O)[O-])cc1Cl`, the Potency entry is “inactive”.

Consider `O=C(CCl)C(Cl)Cl`, for which the Potency result was “inactive”.

With `CCCCN(CCCC)C(=S)[S-].CCCCN(CCCC)C(=S)[S-].[Zn+2]`, the Potency entry is “inactive”.

With `CCOCCOC(C)=O`, the Potency result is “inactive”.

Take `[Cl][Sn]([c]1ccccc1)([c]1ccccc1)[c]1ccccc1`: the Potency was 9.28 µM (active).

Consider `CCCCCCCCCCCCCCCC[N+](C)(C)C`, for which the Potency is 54.9 µM (active) and 21.3 µM (active).

Turning to `N#CSCSC#N`, the Potency is 34.3 µM (active).

In the case of `C[C@]12Cc3nonc3C[C@@H]1CC[C@@H]1[C@@H]2CC[C@@]2(C)[C@H]1CC[C@]2(C)O`, the Potency entry is “inactive”.

Take `ClC(Cl)=C(Cl)Cl`: the Potency result is “inactive”.

For the compound `C[As+](C)(C)CC(=O)[O-]`, the Potency entry is “inactive”.

For `COP(N)(=S)OC`, the Potency result was “inactive”.

For the compound `ClC1=C(Cl)[C@]2(Cl)[C@@H]3[C@@H](Cl)[C@@H](Cl)C[C@@H]3[C@@]1(Cl)C2(Cl)Cl`, the Potency entry is “inactive”.

Take `FC(Cl)(Cl)Cl`: the Potency entry was “inactive”.

For `Cl/C=C\CCl`, the Potency result is “inactive”.
